{"source": "the supplement of paper PMC10849652", "note": "Of roughly 7,900 targets only a part is listed; those with a hit were picked by preference. About 0.6% of all pairs of compound and target were hits. Values without a mark were called inactive.", "data": [{"target": "YAE1 (UniProt Q9NRH1)", "sequence (Q9NRH1 whole entry, looked up)": "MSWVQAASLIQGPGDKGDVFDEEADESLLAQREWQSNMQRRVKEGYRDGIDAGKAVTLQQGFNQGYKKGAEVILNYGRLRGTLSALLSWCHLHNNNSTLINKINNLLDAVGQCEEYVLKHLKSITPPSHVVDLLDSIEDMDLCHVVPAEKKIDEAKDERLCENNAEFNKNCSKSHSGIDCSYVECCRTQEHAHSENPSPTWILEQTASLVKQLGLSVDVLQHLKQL", "assay": "log2 fold change, soluble protein after heating vs DMSO (PISA); higher = thermal stabilisation; K562 cells, 10 uM, 30 min; active = over 0.2 and 3.5 SD of the protein, either way, in both replicates (recomputed)", "procedure,_shortened": "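For each measurement, 10 μM compound was applied for 30 min to K562 cells at 2×10^6 cells/mL. Aliquots were heated for 3 min across 48°C-58°C, pooled, and extracted in PBS with 0.5% NP-40 at 4°C; the supernatant after 21,000xg for 90 min was soluble protein. This was quantified by TMTpro 16plex LC-MS/MS with channel sums equalised, and thermal stability was reported relative to control samples from duplicates, on a log2 fold-change scale.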", "values": [{"smiles": "CN1CCN(CCOc2cc(OC3CCOCC3)c3c(Nc4c(Cl)ccc5c4OCO5)ncnc3c2)CC1", "note": "[saracatinib]", "log2 fold change": 0.025}, {"smiles": "C[C@@H](N)c1ccc(C(=O)Nc2ccnc3[nH]ccc23)cc1", "log2 fold change": 0.1}, {"smiles": "Fc1ccc(Cl)cc1-c1nc(Nc2ccncc2)c2nccnc2n1", "log2 fold change": 0.007}, {"smiles": "Cc1cc(Nc2cc(N3CCN(C)CC3)nc(Sc3ccc(NC(=O)C4CC4)cc3)n2)n[nH]1", "note": "[tozasertib]", "log2 fold change": 0.033}, {"smiles": "c1cc(OCCN2CCCCC2)cc(-c2n[nH]c3ccc(-c4nnc[nH]4)cc23)c1", "log2 fold change": -0.001}, {"smiles": "C/C(=N\\NC(=O)c1cccc(S(=O)(=O)N2CCOCC2)c1)c1cc(Cl)ccc1O", "log2 fold change": -0.051}, {"smiles": "O=C(Nc1cccc(Nc2ncc(Br)c(NCCc3cnc[nH]3)n2)c1)N1CCCC1", "log2 fold change": -0.084}, {"smiles": "NC1(c2ccc(-c3nc4ccn5c(=O)[nH]nc5c4cc3-c3ccccc3)cc2)CCC1", "log2 fold change": 0.086}, {"smiles": "Cc1cccc(-c2[nH]c(C(C)(C)C)nc2-c2ccc3nccnc3c2)n1", "log2 fold change": 0.019}, {"smiles": "CC(C)N(C[C@H]1O[C@@H](n2cnc3c(N)ncnc32)[C@H](O)[C@@H]1O)[C@H]1C[C@@H](CCc2nc3cc(C(C)(C)C)ccc3[nH]2)C1", "note": "[pinometostat]", "log2 fold change": 0.011}, {"smiles": "COc1cc2nc(-c3cc(F)ccc3O)nc(N[C@@H]3CNC[C@H]3C(C)(C)O)c2cc1OC", "log2 fold change": 0.125}, {"smiles": "CNC(=O)c1ccccc1Nc1nc(Nc2ccc(N3CCOCC3)cc2OC)ncc1Cl", "log2 fold change": -0.002}, {"smiles": "O=C(Nc1nc2ccccc2n1CCN1CCOCC1)c1cccc([N+](=O)[O-])c1", "note": "[IRAK-1-4 Inhibitor I]", "log2 fold change": 0.103}, {"smiles": "C[C@@H](Oc1cc(-c2cnn(C3CCNCC3)c2)cnc1N)c1c(Cl)ccc(F)c1Cl", "note": "[crizotinib]", "log2 fold change": -0.018}, {"smiles": "COc1cc(Nc2ncc3c(n2)-c2ccc(Cl)cc2C(c2c(F)cccc2OC)=NC3)ccc1C(=O)O", "note": "[alisertib]", "log2 fold change": -0.065}, {"smiles": "CN1CC[C@H](c2c(O)cc(O)c3c(=O)cc(-c4ccccc4Cl)oc23)[C@H](O)C1", "note": "[alvocidib]", "log2 fold change": "0.249 (active)"}, {"smiles": "CN1CCc2c(c3ccccc3n2Cc2ccc(C(=O)NO)cc2)C1", "note": "[Tubastatin A]", "log2 fold change": -0.018}, {"smiles": "O=C1c2ccccc2-c2n[nH]c3cccc1c23", "log2 fold change": -0.048}, {"smiles": "CNCc1ccc(-c2[nH]c3cc(F)cc4c3c2CCNC4=O)cc1", "note": "[rucaparib]", "log2 fold change": -0.078}, {"smiles": "COc1cccc2cc(-c3nc([C@H]4CC[C@H](C(=O)O)CC4)n4ncnc(N)c34)[nH]c12", "log2 fold change": 0.016}, {"smiles": "Cc1ccc2c(=O)c3ccccc3n(CCCN)c2c1C", "log2 fold change": 0.022}, {"smiles": "O=C1NC(=O)C(c2cnc3ccccn23)=C1c1cn2c3c(cc(F)cc13)CN(C(=O)N1CCCCC1)CC2", "log2 fold change": -0.02}, {"smiles": "COc1ccc(Cn2ccc3ccc(C(=O)NO)cc32)cc1", "log2 fold change": 0.013}, {"smiles": "CN(C)CC(=O)Nc1ccc2[nH]c(=O)c3ccccc3c2c1", "log2 fold change": -0.108}, {"smiles": "COc1cc(C(=O)O)ccc1NC(=O)[C@@H]1N[C@@H](CC(C)(C)C)[C@](C#N)(c2ccc(Cl)cc2F)[C@H]1c1cccc(Cl)c1F", "note": "[idasanutlin]", "log2 fold change": 0.124}, {"smiles": "O=C1NC(=NCc2cccs2)S/C1=C\\c1ccc2ncccc2c1", "log2 fold change": -0.018}, {"smiles": "NC(=O)c1cnc(N[C@@H]2CCCC[C@@H]2N)nc1Nc1cccc(-n2nccn2)c1", "log2 fold change": -0.038}, {"smiles": "Cc1ccc(-n2nc(C(C)(C)C)cc2NC(=O)Nc2ccc(OCCN3CCOCC3)c3ccccc23)cc1", "note": "[doramapimod]", "log2 fold change": -0.033}, {"smiles": "NC1(Cc2ccc(Cl)cc2)CCN(c2ncnc3[nH]ccc23)CC1", "log2 fold change": -0.022}, {"smiles": "CC(=O)c1cnc2ccc(-c3cc(Cl)c(O)c(Cl)c3)nc2c1N[C@H]1CC[C@H](CN(C)C)CC1", "log2 fold change": 0.078}]}]}
